High-throughput results deposited in PubChem by several laboratories.
BoNT-F LC inh – inhibitors of Botulinum neurotoxin F light chain protease | 0.22% of 360,000 active | Multiplex microsphere protease cleavage assay, flow cytometry | AID 588497 | inhibition, % at 10 µM; in the data active = inhibition above about 35%, passing the limit was not always enough; inconclusive = no clear call, values can overlap the other calls
BoNT-A LC inh2 – blocks Botulinum neurotoxin A light chain protease; 0.17% of 360,000 active; multiplex microsphere protease substrate cleavage, flow cytometry; inhibition, % at 10 µM; AID 588499
TcdB inh – blocks C. difficile toxin B glycohydrolase activity. 0.24% of 350,000 active. inhibition, % at 9.99 µM. AID 652162. TcdB glycohydrolase enzymatic assay, plate reader; in the data active = inhibition above about 10%
Bead autofluor – compound fluorescence in toxin protease inhibitor counterscreen | compound autofluorescence counterscreen, microsphere flow cytometry; stronger effect = higher value | fluorescence intensity (concentration not given with the values) | 3.1% of 360,000 active | AID 624483; in the data active = fluorescence intensity above about 16000; inconclusive = no clear call, values can overlap the other calls
Anthrax LF prot – blocks Bacillus anthracis lethal factor protease. AID 588501. P15917. inhibition, % at 10 µM. multiplex microsphere protease cleavage assay, LF. 0.12% of 360,000 active
Target sequence (P15917 whole entry, looked up): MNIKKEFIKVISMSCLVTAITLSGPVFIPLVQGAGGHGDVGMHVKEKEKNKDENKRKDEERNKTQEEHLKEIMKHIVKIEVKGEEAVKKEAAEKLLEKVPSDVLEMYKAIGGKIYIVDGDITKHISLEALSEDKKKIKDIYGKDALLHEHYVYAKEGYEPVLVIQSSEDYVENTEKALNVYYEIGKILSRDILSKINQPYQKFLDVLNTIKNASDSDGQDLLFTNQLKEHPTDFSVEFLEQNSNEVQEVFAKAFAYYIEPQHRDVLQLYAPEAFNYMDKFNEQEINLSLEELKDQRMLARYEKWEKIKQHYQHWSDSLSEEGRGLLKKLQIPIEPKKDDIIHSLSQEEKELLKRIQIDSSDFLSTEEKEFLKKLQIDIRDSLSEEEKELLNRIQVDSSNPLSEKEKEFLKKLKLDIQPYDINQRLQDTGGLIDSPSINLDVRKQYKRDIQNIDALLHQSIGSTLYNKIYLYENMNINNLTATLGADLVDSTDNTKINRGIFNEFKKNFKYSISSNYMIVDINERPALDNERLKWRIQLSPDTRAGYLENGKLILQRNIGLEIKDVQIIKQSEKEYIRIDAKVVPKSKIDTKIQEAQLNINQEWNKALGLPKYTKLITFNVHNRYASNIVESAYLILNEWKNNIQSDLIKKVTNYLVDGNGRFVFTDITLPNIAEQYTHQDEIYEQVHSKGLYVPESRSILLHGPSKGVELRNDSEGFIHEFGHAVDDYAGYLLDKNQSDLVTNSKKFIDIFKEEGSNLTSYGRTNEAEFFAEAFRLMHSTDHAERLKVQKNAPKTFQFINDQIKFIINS
Hits are given with their value; i = inactive; ? = inconclusive; nt = no result shown. The full list was thinned out, with hits kept by preference. Rule as the data show it, unless noted: active = inhibition above about 30%; inconclusive = no clear call, values can overlap the other calls; inactive = below that.

SMILES	BoNT-F LC inh	BoNT-A LC inh2	TcdB inh	Bead autofluor	Anthrax LF prot
Cc1ccc(CSc2nc3nc(C)cc(C)c3c(=O)[nH]2)cc1	i	i	13	i	i
COC(=O)c1ccccc1NC(=O)Oc1ccc(C(C)C)cc1	i	i	i	24059	i
O=c1[nH]c(Nc2ccc(F)cc2)cc2ccccc12	i	?	i	23479	i
CO[C@@H](CN(C)C(=O)c1ccccc1F)[C@H](C)CN([C@@H](C)CO)S(=O)(=O)c1ccc(Cl)cc1	nt	nt	i	nt	nt
CCN=C1SC(CC(=O)NC2CCCCC2)C(=O)N1CC (stereo unspecified)	i	?	i	20571	i
CNc1nc2ccccc2n(C)c1=O	i	i	i	i	i
O=C(CC1SC(=O)N(c2ccccc2)C1=O)Nc1ccccc1 (stereo unspecified)	i	i	nt	21831	i
C[C@@H]1CN([C@H](C)CO)C(=O)c2cc(-c3ccc(F)cc3)cnc2O[C@H]1CN(C)C(=O)CN(C)C	nt	nt	i	nt	nt
CCCCCOC(=O)C1C2C=CC3(CN(c4ccccc4C)C(=O)C13)O2 (stereo unspecified)	i	i	nt	21724	i
COc1ccc(OC)c(C(C)NC(C)=O)c1 (stereo unspecified)	i	i	nt	18227	i
CCNC(=O)C[C@H]1CC[C@@H]2[C@H](COc3ccc(NC(=O)c4ccc5c(c4)OCO5)cc3C(=O)N2C)O1	nt	nt	13	nt	nt
COCCn1c(C2CCCCC2)nc2sc3ccccc3c(=O)c2c1=O	i	i	nt	22628	i
COc1ccc(OC)c(-n2c(-c3cccc(C)c3)n[nH]c2=S)c1	i	i	i	i	i
Cn1cccc1Cc1nnc(SCC(=O)NCC2CCCO2)n1CCc1ccccc1 (stereo unspecified)	i	?	nt	22577	i
CCSc1nnc(NC(=O)CSc2nnc(Cc3cccn3C)n2CCc2ccccc2)s1	i	?	nt	20173	i
O=C(Nc1ccc2c(c1)OCCO2)c1ccc(Br)c(S(=O)(=O)N2CCOCC2)c1	i	i	nt	i	i
C=CCn1c(N)c(-c2nc3ccccc3n2C)sc1=S	i	i	nt	22610	i
C[C@@H]1CN([C@@H](C)CO)C(=O)c2cc(C#Cc3ccccc3F)cnc2O[C@H]1CN(C)C(=O)C1CCCCC1	nt	nt	i	nt	nt
CCN1CCN(c2nc3sc4c(c3c(=O)n2-c2ccc(OC)cc2)CCCCC4)CC1	i	i	nt	16947	i
O=C(NNC(=O)c1cccc2ccccc12)c1cccc(F)c1	i	i	11	i	i
CCOC(=O)COc1ccc(S(=O)(=O)Nc2ccc3c(c2)OCCO3)cc1	i	i	nt	i	i
Cc1ccc2c(c1)sc1nc(=O)n(-c3ccc(Cl)c(Cl)c3)c(=O)n12	i	?	nt	22447	i
C[C@@H]1CCCCO[C@@H](CN(C)S(=O)(=O)c2ccc(F)cc2)[C@H](C)CN([C@H](C)CO)C(=O)c2cc(NS(=O)(=O)c3ccccc3)ccc2O1	nt	nt	i	nt	nt
CCCNC(=O)C[C@H]1CC[C@@H]2[C@H](COC[C@H](O)CN2C(=O)CC)O1	nt	nt	i	nt	nt
O=C(O)CCN1C(=O)/C(=C\c2ccc(-c3nc4ccccc4s3)o2)SC1=S	i	47	nt	i	40
SMILES	BoNT-F LC inh	BoNT-A LC inh2	TcdB inh	Bead autofluor	Anthrax LF prot
NC(=O)[C@@H]1[C@H]2C(=O)O[C@H](c3ccccc3)[C@H](c3ccccc3)N2[C@H](c2ccccc2OCCO)[C@@]12C(=O)Nc1ccccc12	nt	nt	i	nt	nt
O=C(NNC(=O)c1ccccc1Br)c1ccc(SCC2CCCO2)c([N+](=O)[O-])c1 (stereo unspecified)	i	i	nt	21390	i
CCCCn1nc(NC(=O)c2cccs2)c2cc3ccccc3nc21	i	i	nt	21346	i
CCCC(=O)Nc1ccc2c(c1)C(=O)N(C)C[C@@H](OC)[C@@H](C)CN(Cc1cccc(F)c1)[C@H](C)CO2	nt	nt	i	nt	nt
O=C(CN1CCOCC1)NCC[C@@H]1CC[C@@H](NC(=O)c2ccc3c(c2)OCO3)[C@@H](CO)O1	nt	nt	i	nt	nt
N#Cc1c(NC(=O)CSC2=NCCS2)sc2c1CCCC2	i	i	nt	16243	i
COc1cc2c3c(c1)-c1c(sn(-c4cc(OC)ccc4OC)c1=S)C(C)(C)N3C(=O)C2=O	i	i	nt	21539	i
COc1ccc(CN2CCN(CCCc3ccccc3)CC2)c(OC)c1	nt	nt	i	nt	nt
NC(=O)CSc1nnc(-c2ccncc2)o1	i	i	i	i	i
CCC(NC(=O)OC(C)(C)C)C(=O)Oc1cc(C)cc2oc(=O)c3c(c12)CCC3 (stereo unspecified)	i	i	nt	20994	i
CN=C1S/C(=C\c2cc(C)n(-c3ccccc3F)c2C)C(=O)N1C	i	i	nt	20537	i
Cc1cc(C)cc(C(=O)Oc2coc(CSc3nnc(NC(=O)C4CC4)s3)cc2=O)c1	i	38	nt	i	i
O=C(C[C@@H]1C[C@@H]2c3cc(NC(=O)C4CCOCC4)ccc3O[C@@H]2[C@H](CO)O1)NCc1ccc2c(c1)OCO2	nt	nt	i	nt	nt
COC(=O)c1ccc2c(c1)NC(=O)C(N1CCCC1)S2 (stereo unspecified)	i	i	nt	19419	i
Cc1ccccc1-c1cnn(-c2cccc([N+](=O)[O-])c2)c1N	i	i	i	i	i
N/C(=N\OC(=O)Cc1ccccc1)c1cccnc1	i	i	nt	20077	i
C[C@@H]1CN([C@@H](C)CO)S(=O)(=O)c2ccc(-c3cccc(C(=O)N(C)C)c3)cc2O[C@@H]1CN(C)C(=O)Cc1ccccn1	nt	nt	i	nt	nt
O=C(c1ccccc1)c1ccc2nc(-c3ccco3)c(-c3ccco3)nc2c1	i	42	i	i	i
C[C@H](CO)N1C[C@H](C)[C@H](CN(C)Cc2ccc(F)cc2)Oc2ncc(-c3cccc(C#N)c3)cc2C1=O	nt	nt	i	nt	nt
Cc1ccc(-c2cnc3c(c2)C(=O)N([C@H](C)CO)C[C@H](C)[C@H](CN(C)C(=O)c2ccc(F)cc2)O3)cc1	nt	nt	i	nt	nt
Cc1ccc(N2CSC3=C(C#N)C(c4cccs4)CC(=O)N3C2)cc1 (stereo unspecified)	i	i	i	i	i
NS(=O)(=O)c1ccc(NC(=S)Nc2ccc(OCc3ccccc3)cc2)cc1	i	i	i	i	i
O=c1[nH]c2cc(O)ccc2c2ccccc12	i	i	10.3	i	i
CCCN1CCN(C(=O)Nc2cccc(C(F)(F)F)c2)CC1	i	i	i	i	i
Cc1ccc(C(=O)Nc2ccccc2C(=O)O)cc1S(=O)(=O)NCc1ccccc1	i	i	i	i	i
SMILES	BoNT-F LC inh	BoNT-A LC inh2	TcdB inh	Bead autofluor	Anthrax LF prot
COC(=O)[C@H](C)NC(=O)NCc1ccco1	i	i	i	20251	i
Cc1nn(-c2cc(N3CCCCC3)ccc2N)c(=O)c2ccccc12	i	?	nt	20582	i
C[C@@H]1CN([C@H](C)CO)C(=O)CCCn2cc(nn2)CO[C@@H]1CN(C)Cc1ccncc1	nt	nt	i	nt	nt
O=C(CSc1ccc2nnc(-c3cccnc3)n2n1)NCC1CCCO1 (stereo unspecified)	i	i	i	i	i
COc1ccc(-n2c(C(C)n3nc(C)c([N+](=O)[O-])c3C)n[nH]c2=S)cc1 (stereo unspecified)	i	i	nt	i	i
O=[N+]([O-])c1ccc(Cl)c(/C=N/N2CCN(Cc3ccc(Cl)cc3)CC2)c1	i	?	nt	18114	i
CC(C)n1nnnc1-c1cc(Cl)cc(Cl)c1	i	i	nt	23056	i
Cn1c(C(=O)Nc2ccc3c(c2)OCO3)cc2c(=O)n(C)c3ccccc3c21	i	i	i	i	i
C[C@@H]1CN([C@H](C)CO)C(=O)c2cccc(NC(=O)Nc3ccccc3)c2O[C@@H]1CN(C)Cc1ccc(-c2ccccc2)cc1	nt	nt	i	nt	nt
COCC(=O)Nc1ccc2c(c1)C(=O)N(C)C[C@H](OC)[C@@H](C)CN(Cc1cccnc1)[C@@H](C)CO2	nt	nt	i	nt	nt
